Measured values taken from paper PMC4336329 (PLoS ONE, 2015).
The whole screen tested about 310,000 compounds, of which about 14,000 (4.5%) showed an effect of 50% or more. Effects have a minus sign here. For the sample, strong results were picked, then their nearest neighbours and some compounds at random.

Target: human ether-à-go-go-related gene (hERG) potassium channel (human, UniProt Q12809)
Assay: primary screen, population patch clamp on CHO cells stably expressing hERG; higher = less effect of the substance
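Note: peak tail current of the secondary pulse compared with the same well before compound.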

human ether-à-go-go-related gene (hERG) potassium channel, sequence (Q12809 whole entry, looked up): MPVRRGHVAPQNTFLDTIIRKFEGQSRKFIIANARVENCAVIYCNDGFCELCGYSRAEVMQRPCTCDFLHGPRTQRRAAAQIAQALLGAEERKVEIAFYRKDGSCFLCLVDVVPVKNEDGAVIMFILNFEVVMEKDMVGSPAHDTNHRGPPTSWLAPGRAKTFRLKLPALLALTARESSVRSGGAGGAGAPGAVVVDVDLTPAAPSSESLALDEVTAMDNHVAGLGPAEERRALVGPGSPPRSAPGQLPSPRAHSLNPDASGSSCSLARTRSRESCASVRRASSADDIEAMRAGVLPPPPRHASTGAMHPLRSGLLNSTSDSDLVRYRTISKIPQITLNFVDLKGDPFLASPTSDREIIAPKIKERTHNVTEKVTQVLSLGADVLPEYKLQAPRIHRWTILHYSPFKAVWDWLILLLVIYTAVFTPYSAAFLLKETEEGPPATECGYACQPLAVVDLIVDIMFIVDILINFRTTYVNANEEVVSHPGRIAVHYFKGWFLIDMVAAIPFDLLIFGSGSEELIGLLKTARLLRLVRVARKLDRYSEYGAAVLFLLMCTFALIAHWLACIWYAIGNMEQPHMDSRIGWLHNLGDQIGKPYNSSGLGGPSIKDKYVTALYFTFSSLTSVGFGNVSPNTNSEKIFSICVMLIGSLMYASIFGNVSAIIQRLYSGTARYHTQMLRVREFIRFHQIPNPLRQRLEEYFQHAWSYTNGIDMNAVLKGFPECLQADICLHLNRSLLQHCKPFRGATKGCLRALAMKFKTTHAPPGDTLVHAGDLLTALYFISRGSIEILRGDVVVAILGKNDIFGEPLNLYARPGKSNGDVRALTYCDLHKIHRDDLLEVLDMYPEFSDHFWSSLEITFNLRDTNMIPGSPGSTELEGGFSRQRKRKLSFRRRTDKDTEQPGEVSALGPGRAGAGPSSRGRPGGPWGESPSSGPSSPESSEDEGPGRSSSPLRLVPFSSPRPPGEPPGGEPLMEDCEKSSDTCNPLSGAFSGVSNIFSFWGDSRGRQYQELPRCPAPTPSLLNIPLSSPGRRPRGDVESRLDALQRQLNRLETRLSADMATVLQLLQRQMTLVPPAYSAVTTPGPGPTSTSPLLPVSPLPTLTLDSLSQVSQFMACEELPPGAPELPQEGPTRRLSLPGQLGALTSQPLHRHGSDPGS

SMILES	hERG current change (%, negative = inhibition) at 10uM [%]
OCCC1CN(C2CCN(c3ccccc3F)CC2)CCN1Cc1ccccc1 (stereo not shown)	-61.8
O=C(CSc1ncn(-c2ccccc2)n1)c1cccs1	-3.5
CCOCCCNC(=O)c1ccc(NC(=O)C2=CSCCO2)cc1	15.4
CC1CCCN(C(=O)COc2ccc(-c3ccccc3)cc2)C1 (stereo not shown)	-35.5
COc1cc(C(=O)NCC2(N3CCCCC3)CCCCC2)ccc1OCC(=O)N1CCOCC1	-3.67
CC(C)C(NC(=O)c1ccccc1F)C(=O)OCC(=O)c1ccc(F)cc1 (stereo not shown)	-9.49
Cc1cccc(-c2nsc(SCC(=O)NCc3ccco3)n2)c1	15
c1ccc(Cc2nnc3sc(-c4ccccn4)nn23)cc1	-6.6
COc1ccc(CN2CCC(Oc3cc(C(=O)NC4CC4)ccc3OC)CC2)c(O)c1	-77.3
COc1ccccc1C(=O)Nc1c2c(nn1-c1ccc([N+](=O)[O-])cc1)CS(=O)(=O)C2	11.7
CCOc1cc(C)c(C(C)C)cc1S(=O)(=O)n1ccc(C)n1	-29.4
Cc1ccc2c(c1)C(=C(C#N)C#N)C(=O)N2CCN1CCOCC1	-38.6
OCCN1CCN(c2nc(-c3ccccc3)c3cc(Br)ccc3n2)CC1	-47.7
CCOC(=O)C1CCN(c2nc3ccccc3nc2C(C#N)C(=O)OC(C)COC)CC1 (stereo not shown)	-13.9
COc1ccc(-c2cc(=O)oc3cc(OC(C)C(=O)Nc4ccc(CN5CCOCC5)cc4)ccc23)cc1 (stereo not shown)	-0.104
Cc1ccc(Nc2nc(N)nc(CN3CCCCCC3)n2)cc1	-72.1
CCOC(=O)Cn1cnc2sc(C(=O)OC)c(C)c2c1=O	11.1
COc1cc(CNCCNC(=O)c2nonc2N)ccc1OCc1ccc(Cl)nc1.Cl	-56.4
COc1ccc(-n2nc(C(=O)NCC(=O)N(C)Cc3ccccc3)c3ccccc3c2=O)cc1	-8.21
CC(C)CC(=O)O/N=C1\C(=O)N(Cc2ccc(Cl)cc2)c2ccc([N+](=O)[O-])cc21	-36.1
COc1ccc(CN2CCNC(=O)C2CC(=O)NCCCn2nnc3ccccc32)cc1C (stereo not shown)	-2.87
O=C(c1ccccc1F)N1CCN(c2ccccc2F)CC1	-2.08
COc1ccc(CC(=O)N(C)Cc2cccc(OC)c2OC)cc1S(=O)(=O)N1CCOCC1	-5.58

SMILES	hERG current change (%, negative = inhibition) at 10uM [%]
CN(C(=S)NC(=O)C1(C)CC1(Cl)Cl)c1ccccc1 (stereo not shown)	16.7
COc1cc2c(cc1OC)C(COc1ccc([N+](=O)[O-])cc1)N(C(C)=O)CC2 (stereo not shown)	-77.4
O=S(=O)(NCC(c1cccnc1)N1CCN(c2ccccc2F)CC1)c1cccs1 (stereo not shown)	-60.5
Clc1ccccc1CN1CCC(Cc2ccccc2)CC1	-12.1
COc1ccc(-c2[nH]ncc2CNCCc2ncccc2C)cc1F	-41.7
CC/C(=N\NC(=O)Nc1ccccc1)c1c(O)n(Cc2ccccc2)c(=O)[nH]c1=O	3.1
COc1ccc(S(=O)(=O)N2CCCCCC2)cc1C(=O)NCCc1ccccc1	-65.5
CC1CC(C)CN(Cc2nc(N)nc(Nc3ccc4ccccc4c3)n2)C1 (stereo not shown)	-79
CCn1c2ccccc2c2cc(CC(N)=O)ccc21	5.3
Cn1cnc2c(oc3ccccc32)c1=O	9.26
COc1ccc(C(=O)Nc2ccnn2C2CCN(C3CCC3)CC2)cc1	20.7
Br.O=C(CN1C2=NCCN2c2ccccc21)c1ccc(Br)cc1	-67.6
CN(C)CCN(C(=O)c1ccc(C(=O)c2ccccc2)cc1)c1nc2cc3c(cc2s1)OCCO3.Cl	-12.4
CC(C)(C)[C@H]1C=C(C(=O)O)O[C@@H](OCCCCO)C1	6.41
Cc1cc(C(=O)NCC(=O)OCC(=O)N(C(C)C)C(C)C)ccc1[N+](=O)[O-]	10.6
Cc1ccccc1-c1nc(CS(=O)CC(=O)NCCN2CCOCC2)c(C)o1 (stereo not shown)	3.48
Cc1ccc(N(CCCCN2C(=O)c3ccccc3C2=O)C(=O)c2ccc(Cl)s2)cc1	2.79
CCOC(=O)CSc1nc(N)cc(=O)[nH]1	7.78
COc1ccccc1Nc1nnc(SCc2nnc(-c3cc(OC)c(OC)c(OC)c3)o2)s1	-21.7
COc1ccc(Cn2c(=S)[nH]c3cc(C(=O)NCCCN4CCOCC4)ccc3c2=O)cc1	24.1
N#Cc1ccc(NC(=O)N2CCC(c3nc4c(nnn4Cc4cccc(Cl)c4)c(=O)[nH]3)CC2)cc1	3.5
COc1ccc(CNC(=O)C2CCN(C(=O)c3cccc(Cl)c3)CC2)cc1	-44.9
O=C(CSc1nnc(Cn2cnc3ccccc32)o1)c1ccccc1	-7.21

SMILES	hERG current change (%, negative = inhibition) at 10uM [%]
CCOC(=O)c1c(-c2ccccc2)oc2ccc(O)c(CN3CCCC3)c12	-64.3
CCOC(=O)C1CCCN(CCC(=O)Nc2ccccc2)C1.Cl (stereo not shown)	-9.04
N=c1c(C(=O)NCC2CCCO2)cc2c(=O)n3ccccc3nc2n1Cc1ccco1 (stereo not shown)	-78.7
CCOC(=O)CSc1nc2ccccc2c(=O)n1CC(C)C	-35.3
Cc1ccc([N+](=O)[O-])cc1N=C(c1ccc([N+](=O)[O-])cc1)N1CCOCC1	-20.8
Cc1cccc2sc(N(CCCN(C)C)C(=O)c3ccc(Cl)s3)nc12.Cl	-69.7
O=C1CC(C(=O)N2CCCc3ccccc32)CN1c1ccc(F)cc1 (stereo not shown)	-22.2
CCc1nc(OCCN(C)C)c2oc3ccccc3c2n1	-4.1
Cc1onc(-c2c(F)cccc2Cl)c1C(=O)ONC(=O)c1ccccc1	8.85
CCOc1ccccc1CN1CCCC(CNC(=O)Cc2ccc(OC)cc2)C1 (stereo not shown)	-22.1
Cc1cc(Br)ccc1NC(=O)CN(C)C(=O)C1CSC2(C)CCC(=O)N12 (stereo not shown)	11.5
Cc1cc(Cl)ccc1OCC(=O)N1CCCN(C(=O)COc2ccc(Cl)cc2C)CC1	-58.5
CCN(CC)S(=O)(=O)c1ccc(OC)c(NC(=O)CSc2ccccc2)c1	-72.9
Cc1c(/C=N/NC(N)=O)c2ccccn2c1C(=O)c1ccncc1.Cl	-54.9
CCOC(=O)CC(NC(C)=O)c1ccc([N+](=O)[O-])cc1 (stereo not shown)	-1.79
CC(=O)Nc1ccc(C(=O)OCc2ccc(F)cc2)cc1	-10.9
Cc1ccccc1NC(=O)Cc1nc(-c2c[nH]c(C(=O)N3CCCC3)c2)cs1	4.63
COc1cccc(CN(C)C(=O)c2cccc(OCc3ccccc3)c2)c1	13.1
C=CCn1c(SCC(=O)Nc2ccc(NC(=O)c3ccco3)c(OC)c2)nnc1-c1ccncc1	-6.37
COc1ccc(-c2cc3ccccc3n2CC(O)CN2CCC(C)CC2)cc1.O=C(O)C(=O)O (stereo not shown)	-77
N#Cc1nc(COc2ccccc2Cl)oc1NCc1ccc(F)cc1	0.159
COc1ccc(/C=N/Nc2nnc(C)n2N)cc1OC(C)=O.Cl	14.3
COc1ccccc1CNC(=O)COc1ccc2c(c1)CCC2	-1.2

SMILES	hERG current change (%, negative = inhibition) at 10uM [%]
CCCn1c(=O)c2ccccc2n2c(SCc3c(C(=O)OCC)oc4ccccc34)nnc12	-43.5
CN(C)c1nc(N(C)C)nc(N(C#N)CCOc2ccccc2)n1	-4.58
O=c1[nH]cccc1-c1nc2cc(Cl)ccc2n1Cc1ccccc1	-12
Cc1ccc(-n2nc3ccc(NC(=O)c4ccc5c(c4)OCO5)cc3n2)cc1	7.8
CCOC(=O)c1ccc(NC(=O)Cn2c(=O)oc3ccccc32)cc1	10.9
CCOc1ccc(-n2c(SCc3nc(-c4cccs4)no3)nnc2-c2ccncc2)cc1	-59.7
COC(=O)c1cccc(Nc2cc(C)nc(-c3ccccc3O)n2)c1	10.2
O=c1[nH]c(=S)n(CCC2=CCCCC2)c(O)c1/C=N/Nc1ccccc1	-7.83
CCOC(=O)c1[nH]c(C)c(/C(O)=C2\C(=O)C(=O)N(CCCN(C)C)C2c2cccnc2)c1C (stereo not shown)	4.27
O=C(CNc1cccc2ccccc12)N/N=C/c1cccc(Oc2ccccc2)c1	18.2
CCN1CCN(c2ccc(S(=O)(=O)N3CCOCC3)cc2NC(=O)CCC(C)C)CC1	-26.3
Cc1ccc(C)c(-n2c(SCC(=O)Nc3nnc(C)s3)nnc2-c2ccoc2C)c1	5.96
Cc1cc(C)n(-c2nc(NCC3CCCO3)c3c4c(sc3n2)COC(C)(C)C4)n1 (stereo not shown)	-20.2
Cc1ccc(CN2CCN(CC(=O)N3CCc4ccccc4C3)C2=O)cc1	-50.8
O=C(NCCCn1ccnc1)/C(=C\c1ccco1)NC(=O)c1ccco1	-35.3
O=C(CSc1nnc2ccc(-c3cccnc3)nn12)Nc1ccccc1	-50.6
COc1ccc(N(CC(=O)NC(C)C)S(=O)(=O)c2ccc(NC(C)=O)cc2)cc1	2.29
NC(=O)NOCc1ncc(C(F)(F)F)cc1Cl	10.4
O=C(NCc1ccco1)c1ccc2c(=O)n(Cc3ccco3)c(SCC(=O)N3CCCC3)nc2c1	-76.4
O=C1NC(=Nc2ccccc2)/C(=C/c2ccco2)S1	12.4
COc1ccc(C)cc1-n1c(SCC(=O)Nc2cc(C)on2)nc2sc(C)c(C)c2c1=O	-2.19
N#Cc1nc(-c2ccc(F)cc2)oc1N1CCCCC1	8.29
